Reference: publication PMC7862700, “An all-to-all approach to the identification of sequence-specific readers for epigenetic DNA modifications on cytosine”

Columns and labels:
Experiment in all cases: DAPPL (digital affinity profiling via proximity ligation, sequencing); 10 mM Tris-HCl pH 7.5, 50 mM NaCl, 1 mM DTT, 4% glycerol, room temperature, 30 min; GST-TFs on glutathione beads, 16-mer random dsDNA library, 0.1% formaldehyde crosslink after washing; high values mean tight binding
FEV = target: T1, FEV (Homo sapiens, UniProt Q99581 1-238); settings: protein: recombinant; tags: N-terminal GST; dsDNA, one strand shown
T1 sequence: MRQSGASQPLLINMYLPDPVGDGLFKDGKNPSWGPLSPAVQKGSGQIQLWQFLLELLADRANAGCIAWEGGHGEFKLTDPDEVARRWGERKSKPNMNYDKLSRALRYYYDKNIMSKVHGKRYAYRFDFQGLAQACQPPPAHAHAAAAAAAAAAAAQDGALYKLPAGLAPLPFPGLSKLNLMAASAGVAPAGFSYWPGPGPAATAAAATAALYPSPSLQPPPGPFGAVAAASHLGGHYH
Procedure, shortened: (§1)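 In yeast, human transcription factors were expressed with a GST fusion, then pulled down on glutathione beads and given DNA barcodes. Pooled with a tag-only sample, they were exposed to 200 nmole of a 16-mer random double-stranded DNA library (Tris/NaCl/DTT/glycerol buffer, room temperature, 30 min), washed, crosslinked with 0.1% formaldehyde, proximity-ligated using BsaI/T4 ligase for 1 h at 37 °C, PCR-amplified and read on an Illumina NextSeq500. Each hexamer's frequency of reads for a factor, divided by the matching frequency for the tag-only sample, gives the binding signal.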

ETV5 = ETV5 (Homo sapiens, UniProt P41161 1-510); settings: protein: recombinant; tags: N-terminal GST; dsDNA, one strand shown
ETV5, sequence (P41161 whole entry): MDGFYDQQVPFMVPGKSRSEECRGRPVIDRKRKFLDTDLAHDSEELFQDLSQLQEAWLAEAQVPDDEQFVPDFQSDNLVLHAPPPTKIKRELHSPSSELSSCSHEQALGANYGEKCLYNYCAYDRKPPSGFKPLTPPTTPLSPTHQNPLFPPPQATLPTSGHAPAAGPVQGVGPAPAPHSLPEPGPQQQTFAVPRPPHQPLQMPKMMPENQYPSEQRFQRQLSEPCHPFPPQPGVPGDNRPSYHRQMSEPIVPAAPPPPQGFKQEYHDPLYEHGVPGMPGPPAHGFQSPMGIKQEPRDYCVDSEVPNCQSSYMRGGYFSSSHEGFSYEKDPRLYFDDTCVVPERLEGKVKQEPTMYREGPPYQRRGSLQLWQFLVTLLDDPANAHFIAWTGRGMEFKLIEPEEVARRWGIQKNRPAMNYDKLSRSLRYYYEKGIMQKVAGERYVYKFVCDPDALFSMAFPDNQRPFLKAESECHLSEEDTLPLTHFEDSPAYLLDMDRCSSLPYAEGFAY
Procedure, shortened: as §1

HSF1 = HSF1 (Homo sapiens, UniProt Q00613 1-529); settings: protein: recombinant; tags: N-terminal GST; chain copies: 3; dsDNA, one strand shown
HSF1, sequence (Q00613 whole entry): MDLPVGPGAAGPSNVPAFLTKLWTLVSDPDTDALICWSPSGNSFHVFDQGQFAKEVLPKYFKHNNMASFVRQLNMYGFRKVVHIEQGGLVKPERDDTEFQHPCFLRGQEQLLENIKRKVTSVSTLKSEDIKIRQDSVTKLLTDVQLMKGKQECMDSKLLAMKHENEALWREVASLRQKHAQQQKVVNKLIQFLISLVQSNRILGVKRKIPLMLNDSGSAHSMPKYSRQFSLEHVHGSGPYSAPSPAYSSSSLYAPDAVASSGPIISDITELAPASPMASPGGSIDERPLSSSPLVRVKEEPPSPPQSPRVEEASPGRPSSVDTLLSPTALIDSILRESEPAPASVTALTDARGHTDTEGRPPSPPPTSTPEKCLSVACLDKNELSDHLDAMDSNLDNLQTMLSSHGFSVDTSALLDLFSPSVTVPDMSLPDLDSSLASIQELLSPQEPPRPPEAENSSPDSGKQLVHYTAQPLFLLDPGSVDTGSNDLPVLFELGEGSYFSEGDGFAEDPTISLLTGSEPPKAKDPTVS
Procedure, shortened: as §1

SPIC = target: T2, SPIC (Homo sapiens, UniProt Q8N5J4 1-248); settings: protein: recombinant; tags: N-terminal GST; dsDNA, one strand shown
T2 sequence: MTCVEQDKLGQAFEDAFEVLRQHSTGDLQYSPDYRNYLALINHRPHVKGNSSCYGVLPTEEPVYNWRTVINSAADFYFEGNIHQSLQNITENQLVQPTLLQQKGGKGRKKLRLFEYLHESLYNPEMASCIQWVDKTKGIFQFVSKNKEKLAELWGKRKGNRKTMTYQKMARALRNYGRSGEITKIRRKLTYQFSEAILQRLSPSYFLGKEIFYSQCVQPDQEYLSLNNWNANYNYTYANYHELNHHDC
Procedure, shortened: as §1

ELF4 = ELF4 (Homo sapiens, UniProt Q99607 1-663); settings: protein: recombinant; tags: N-terminal GST; dsDNA, one strand shown
ELF4, sequence (Q99607 whole entry): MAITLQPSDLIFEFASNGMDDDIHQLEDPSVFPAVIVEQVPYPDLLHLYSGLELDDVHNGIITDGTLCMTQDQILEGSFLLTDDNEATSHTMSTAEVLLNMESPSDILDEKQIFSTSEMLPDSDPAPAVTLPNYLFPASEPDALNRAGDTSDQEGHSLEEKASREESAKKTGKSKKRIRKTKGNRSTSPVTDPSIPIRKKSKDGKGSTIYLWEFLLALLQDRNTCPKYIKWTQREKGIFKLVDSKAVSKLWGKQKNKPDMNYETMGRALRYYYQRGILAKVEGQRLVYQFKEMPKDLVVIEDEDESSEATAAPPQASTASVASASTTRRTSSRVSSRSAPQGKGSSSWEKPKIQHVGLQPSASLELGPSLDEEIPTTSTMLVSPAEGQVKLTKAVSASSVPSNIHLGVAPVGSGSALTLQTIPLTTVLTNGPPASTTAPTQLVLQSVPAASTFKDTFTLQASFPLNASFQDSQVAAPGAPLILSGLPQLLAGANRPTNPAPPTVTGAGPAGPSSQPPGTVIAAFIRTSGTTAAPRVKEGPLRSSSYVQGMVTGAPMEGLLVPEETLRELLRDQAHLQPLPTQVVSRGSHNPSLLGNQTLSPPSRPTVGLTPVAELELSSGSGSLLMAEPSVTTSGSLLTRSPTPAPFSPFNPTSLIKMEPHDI
Procedure, shortened: as §1

ELK4 = target: T3, ELK4 (Homo sapiens, UniProt P28324-2 1-405); settings: protein: recombinant; tags: N-terminal GST; dsDNA, one strand shown
T3 sequence: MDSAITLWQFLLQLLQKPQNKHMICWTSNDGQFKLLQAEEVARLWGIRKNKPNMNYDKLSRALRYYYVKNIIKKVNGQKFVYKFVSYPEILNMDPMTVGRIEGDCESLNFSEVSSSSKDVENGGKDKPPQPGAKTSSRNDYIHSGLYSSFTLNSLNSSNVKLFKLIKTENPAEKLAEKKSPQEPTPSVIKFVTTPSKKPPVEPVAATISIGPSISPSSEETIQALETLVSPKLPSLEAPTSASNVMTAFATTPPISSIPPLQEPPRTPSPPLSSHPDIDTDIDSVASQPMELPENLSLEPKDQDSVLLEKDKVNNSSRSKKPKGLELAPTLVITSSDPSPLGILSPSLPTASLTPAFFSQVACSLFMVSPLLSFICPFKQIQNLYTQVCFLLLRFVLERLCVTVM
Procedure, shortened: as §1

ETV2 = target: T4, ETV2 (Homo sapiens, UniProt O00321 1-342); settings: protein: recombinant; tags: N-terminal GST; dsDNA, one strand shown
T4 sequence: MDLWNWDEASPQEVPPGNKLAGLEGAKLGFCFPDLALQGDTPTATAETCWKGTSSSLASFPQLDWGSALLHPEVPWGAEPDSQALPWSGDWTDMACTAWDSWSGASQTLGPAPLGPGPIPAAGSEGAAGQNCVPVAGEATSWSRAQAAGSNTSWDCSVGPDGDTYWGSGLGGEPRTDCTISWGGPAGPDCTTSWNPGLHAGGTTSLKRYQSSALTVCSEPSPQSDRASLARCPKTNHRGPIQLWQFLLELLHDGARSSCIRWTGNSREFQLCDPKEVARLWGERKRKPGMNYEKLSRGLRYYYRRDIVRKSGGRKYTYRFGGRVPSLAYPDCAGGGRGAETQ
Procedure, shortened: as §1

ELF3 = target: T5, ELF3 (Homo sapiens, UniProt P78545 1-371); settings: protein: recombinant; tags: N-terminal GST; dsDNA, one strand shown
T5 sequence: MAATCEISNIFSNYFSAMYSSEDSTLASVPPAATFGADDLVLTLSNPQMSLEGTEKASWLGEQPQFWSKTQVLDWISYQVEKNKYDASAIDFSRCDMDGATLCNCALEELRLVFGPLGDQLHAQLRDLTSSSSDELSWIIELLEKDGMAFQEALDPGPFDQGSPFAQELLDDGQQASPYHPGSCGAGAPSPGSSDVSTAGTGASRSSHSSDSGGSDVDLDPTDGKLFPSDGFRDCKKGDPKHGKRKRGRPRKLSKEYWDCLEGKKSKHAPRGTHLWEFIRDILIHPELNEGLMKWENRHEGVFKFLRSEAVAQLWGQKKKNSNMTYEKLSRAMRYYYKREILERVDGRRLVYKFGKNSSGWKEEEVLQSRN
Procedure, shortened: as §1

CRX = CRX (Homo sapiens, UniProt O43186 1-299); settings: protein: recombinant; tags: N-terminal GST; dsDNA, one strand shown
CRX, sequence (O43186 whole entry): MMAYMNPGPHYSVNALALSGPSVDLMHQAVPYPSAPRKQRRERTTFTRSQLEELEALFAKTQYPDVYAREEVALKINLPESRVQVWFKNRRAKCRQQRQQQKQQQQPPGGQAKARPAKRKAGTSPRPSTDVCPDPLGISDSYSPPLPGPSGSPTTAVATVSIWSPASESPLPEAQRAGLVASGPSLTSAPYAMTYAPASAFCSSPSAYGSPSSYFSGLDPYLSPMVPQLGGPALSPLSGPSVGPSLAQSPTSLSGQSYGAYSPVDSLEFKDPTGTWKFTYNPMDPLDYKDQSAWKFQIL
Procedure, shortened: as §1

ETV1 = ETV1 (Homo sapiens, UniProt P50549 1-477); settings: protein: recombinant; tags: N-terminal GST; dsDNA, one strand shown
ETV1, sequence (P50549 whole entry): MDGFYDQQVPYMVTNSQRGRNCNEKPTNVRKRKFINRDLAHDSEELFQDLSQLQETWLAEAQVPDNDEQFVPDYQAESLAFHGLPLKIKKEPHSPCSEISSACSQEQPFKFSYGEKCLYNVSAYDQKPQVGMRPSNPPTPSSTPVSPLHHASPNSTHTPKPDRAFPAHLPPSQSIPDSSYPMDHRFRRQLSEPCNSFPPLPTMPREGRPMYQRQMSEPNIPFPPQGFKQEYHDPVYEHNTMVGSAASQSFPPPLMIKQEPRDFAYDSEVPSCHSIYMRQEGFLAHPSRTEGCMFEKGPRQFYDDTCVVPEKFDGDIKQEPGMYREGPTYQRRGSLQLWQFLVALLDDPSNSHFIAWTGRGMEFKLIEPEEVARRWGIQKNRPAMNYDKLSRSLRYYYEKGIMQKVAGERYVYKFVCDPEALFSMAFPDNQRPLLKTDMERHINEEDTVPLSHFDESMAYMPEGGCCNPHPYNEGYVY
Procedure, shortened: as §1

ERF = target: T6, ERF (Homo sapiens, UniProt P50548 1-548); settings: protein: recombinant; tags: N-terminal GST; dsDNA, one strand shown
T6 sequence: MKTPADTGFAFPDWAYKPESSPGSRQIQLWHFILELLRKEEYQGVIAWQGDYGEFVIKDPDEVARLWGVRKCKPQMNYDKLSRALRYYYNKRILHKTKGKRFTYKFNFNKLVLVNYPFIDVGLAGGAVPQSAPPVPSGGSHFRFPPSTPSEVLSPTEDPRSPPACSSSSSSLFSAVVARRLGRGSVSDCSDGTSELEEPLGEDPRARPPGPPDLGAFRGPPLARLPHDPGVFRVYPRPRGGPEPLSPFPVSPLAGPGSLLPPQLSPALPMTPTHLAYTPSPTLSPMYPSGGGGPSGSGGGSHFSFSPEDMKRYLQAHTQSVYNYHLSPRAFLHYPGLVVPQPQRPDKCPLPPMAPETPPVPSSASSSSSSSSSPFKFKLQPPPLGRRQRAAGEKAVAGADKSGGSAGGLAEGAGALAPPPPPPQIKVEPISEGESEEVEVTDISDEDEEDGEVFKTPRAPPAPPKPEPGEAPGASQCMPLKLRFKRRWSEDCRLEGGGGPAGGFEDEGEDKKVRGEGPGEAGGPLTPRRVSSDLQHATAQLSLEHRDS
Procedure, shortened: as §1

ETV3L = target: T7, ETV3L (Homo sapiens, UniProt Q6ZN32 1-361); settings: protein: recombinant; tags: N-terminal GST; dsDNA, one strand shown
T7 sequence: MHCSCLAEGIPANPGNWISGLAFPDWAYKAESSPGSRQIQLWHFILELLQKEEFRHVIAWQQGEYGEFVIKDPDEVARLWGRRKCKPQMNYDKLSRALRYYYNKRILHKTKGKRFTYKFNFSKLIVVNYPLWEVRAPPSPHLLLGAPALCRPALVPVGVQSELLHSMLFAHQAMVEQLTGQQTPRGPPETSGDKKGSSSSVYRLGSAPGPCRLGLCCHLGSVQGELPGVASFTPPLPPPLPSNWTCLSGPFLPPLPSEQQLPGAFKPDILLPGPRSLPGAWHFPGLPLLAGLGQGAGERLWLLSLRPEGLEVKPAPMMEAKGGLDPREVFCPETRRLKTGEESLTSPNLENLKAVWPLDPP
Procedure, shortened: as §1

ETS2 = target: T8, ETS2 (Homo sapiens, UniProt P15036 1-469); settings: protein: recombinant; tags: N-terminal GST; dsDNA, one strand shown
T8 sequence: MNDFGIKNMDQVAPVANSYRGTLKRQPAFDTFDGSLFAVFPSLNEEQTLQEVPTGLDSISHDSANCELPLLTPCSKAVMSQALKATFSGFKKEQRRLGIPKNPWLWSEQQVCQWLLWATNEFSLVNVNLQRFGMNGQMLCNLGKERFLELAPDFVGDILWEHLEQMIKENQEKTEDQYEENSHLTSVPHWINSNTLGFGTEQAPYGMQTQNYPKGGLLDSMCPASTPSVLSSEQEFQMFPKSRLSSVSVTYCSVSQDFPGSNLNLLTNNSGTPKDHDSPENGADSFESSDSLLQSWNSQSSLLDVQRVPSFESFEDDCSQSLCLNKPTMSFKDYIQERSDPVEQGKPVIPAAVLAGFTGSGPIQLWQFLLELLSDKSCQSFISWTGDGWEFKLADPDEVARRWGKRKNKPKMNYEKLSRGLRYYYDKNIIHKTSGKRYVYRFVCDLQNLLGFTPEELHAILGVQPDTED
Procedure, shortened: as §1

SPDEF = target: T9, SPDEF (Homo sapiens, UniProt O95238 1-335); settings: protein: recombinant; tags: N-terminal GST; dsDNA, one strand shown
T9 sequence: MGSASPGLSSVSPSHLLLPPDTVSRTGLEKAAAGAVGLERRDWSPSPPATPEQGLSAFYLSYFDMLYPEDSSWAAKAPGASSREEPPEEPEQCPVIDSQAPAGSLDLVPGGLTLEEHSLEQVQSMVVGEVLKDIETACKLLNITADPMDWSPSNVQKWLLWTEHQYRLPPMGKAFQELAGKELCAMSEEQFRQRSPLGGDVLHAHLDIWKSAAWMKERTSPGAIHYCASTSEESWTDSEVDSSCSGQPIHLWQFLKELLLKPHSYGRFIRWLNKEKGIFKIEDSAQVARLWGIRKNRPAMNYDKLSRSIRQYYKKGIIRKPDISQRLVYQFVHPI
Procedure, shortened: as §1

ETV7 = target: T10, ETV7 (Homo sapiens, UniProt Q9Y603 1-341); settings: protein: recombinant; tags: N-terminal GST; dsDNA, one strand shown
T10 sequence: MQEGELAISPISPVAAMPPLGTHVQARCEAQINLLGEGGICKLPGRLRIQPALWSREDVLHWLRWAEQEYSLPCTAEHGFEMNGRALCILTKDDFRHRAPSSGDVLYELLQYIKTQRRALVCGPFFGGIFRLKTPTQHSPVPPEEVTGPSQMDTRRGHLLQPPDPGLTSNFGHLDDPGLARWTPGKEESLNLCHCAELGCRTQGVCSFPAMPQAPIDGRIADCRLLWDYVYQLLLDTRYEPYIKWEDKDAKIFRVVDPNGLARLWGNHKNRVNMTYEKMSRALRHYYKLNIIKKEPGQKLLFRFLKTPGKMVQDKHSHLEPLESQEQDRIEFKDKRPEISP
Procedure, shortened: as §1

ELF5 = target: T11, ELF5 (Homo sapiens, UniProt Q9UKW6-2 1-255); settings: protein: recombinant; tags: N-terminal GST; dsDNA, one strand shown
T11 sequence: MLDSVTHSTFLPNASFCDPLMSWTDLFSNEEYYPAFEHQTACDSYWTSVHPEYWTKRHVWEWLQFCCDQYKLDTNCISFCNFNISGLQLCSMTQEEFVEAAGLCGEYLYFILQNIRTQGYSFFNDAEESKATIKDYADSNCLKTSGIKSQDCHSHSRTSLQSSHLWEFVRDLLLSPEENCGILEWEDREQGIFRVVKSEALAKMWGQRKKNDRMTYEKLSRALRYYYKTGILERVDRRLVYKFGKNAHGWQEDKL
Procedure, shortened: as §1

ETV3 = target: T12, ETV3 (Homo sapiens, UniProt P41162-2 1-143); settings: protein: recombinant; tags: N-terminal GST; dsDNA, one strand shown
T12 sequence: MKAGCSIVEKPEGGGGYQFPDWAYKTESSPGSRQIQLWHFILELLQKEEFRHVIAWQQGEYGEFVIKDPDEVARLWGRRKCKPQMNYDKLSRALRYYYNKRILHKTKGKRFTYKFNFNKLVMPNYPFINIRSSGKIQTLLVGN
Procedure, shortened: as §1

ETV6 = ETV6 (Homo sapiens, UniProt P41212 1-452); settings: protein: recombinant; tags: N-terminal GST; dsDNA, one strand shown
ETV6, sequence (P41212 whole entry): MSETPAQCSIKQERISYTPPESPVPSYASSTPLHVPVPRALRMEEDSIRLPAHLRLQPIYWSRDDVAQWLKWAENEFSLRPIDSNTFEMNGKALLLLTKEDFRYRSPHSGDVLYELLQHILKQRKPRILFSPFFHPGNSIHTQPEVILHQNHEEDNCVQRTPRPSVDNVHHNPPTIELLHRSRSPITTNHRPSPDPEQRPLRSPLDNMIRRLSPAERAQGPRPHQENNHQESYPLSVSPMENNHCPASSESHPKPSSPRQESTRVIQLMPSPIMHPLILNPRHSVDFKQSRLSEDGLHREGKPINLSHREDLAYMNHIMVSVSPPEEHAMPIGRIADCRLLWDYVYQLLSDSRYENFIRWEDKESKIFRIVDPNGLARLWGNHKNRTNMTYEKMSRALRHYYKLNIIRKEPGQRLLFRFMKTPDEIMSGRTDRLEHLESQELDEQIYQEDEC
Procedure, shortened: as §1

CTCAGC
binding signal (FEV): 1.3 fold enrichment (6-mer frequency, TF over GST control)
binding signal (ETV5): 1.11 fold enrichment (6-mer frequency, TF over GST control)
binding signal (HSF1): 1.1 fold enrichment (6-mer frequency, TF over GST control)
binding signal (SPIC): 1.16 fold enrichment (6-mer frequency, TF over GST control)
binding signal (ELF4): 1.27 fold enrichment (6-mer frequency, TF over GST control)
binding signal (ELK4): 1.24 fold enrichment (6-mer frequency, TF over GST control)
binding signal (ETV2): 1.31 fold enrichment (6-mer frequency, TF over GST control)
binding signal (ELF3): 1.2 fold enrichment (6-mer frequency, TF over GST control)
binding signal (CRX): 1.31 fold enrichment (6-mer frequency, TF over GST control)
binding signal (ETV1): 1.28 fold enrichment (6-mer frequency, TF over GST control)
binding signal (ERF): 1.1 fold enrichment (6-mer frequency, TF over GST control)
binding signal (ETV3L): 1.36 fold enrichment (6-mer frequency, TF over GST control)
binding signal (ETS2): 1.22 fold enrichment (6-mer frequency, TF over GST control)
binding signal (SPDEF): 1.15 fold enrichment (6-mer frequency, TF over GST control)
binding signal (ETV7): 1.21 fold enrichment (6-mer frequency, TF over GST control)
binding signal (ELF5): 1.08 fold enrichment (6-mer frequency, TF over GST control)
binding signal (ETV3): 1.32 fold enrichment (6-mer frequency, TF over GST control)
binding signal (ETV6): 1.2 fold enrichment (6-mer frequency, TF over GST control)
